aSyn UTR inh: MLPCN primary screen, SNCA 5' untranslated region | actives 0.82% (n = 300,000) | inhibition, % (tested at 7.5 µM) | alpha-synuclein 5'UTR reporter, inhibitor activity; in the data active means inhibition above about 60%; inconclusive means no clear call, values can overlap the other calls;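 further: H4 neuroglioblastoma cells stably carrying SNCA 5'UTR luciferase fusion; 0% = DMSO wells and 100% = positive control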
APP 5UTR inh: inhibitors of APP translation via 5'UTR reporter, primary screen, APP 5'UTR luciferase, SH-SY5Y cells. SH-SY5Y APP 5'UTR-luciferase reporter, luminescence. inhibition, % at 2 µM. actives 0.82% (n = 190,000). AID 1285, 2008;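 active means inhibition above a set limit, derived from the sample mean plus 3 SD, cut at about 45% in these data; inconclusive means one replicate passes the limit while the other fails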
IEC-6 tox: cytotoxicity in IEC-6 intestinal epithelial cells, primary screen, cytotoxicity control for KLF5 inhibitor project, cell-based, luminescence; inhibition, % at 5 µM; IEC-6 cytotoxicity, luminescence viability; actives 0.78% (n = 290,000); AID 1825, 2009;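 further: 0% = plate median of test compound wells and 100% = cytotoxic reference compound wells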
KLF5 inhibitor: KLF5 expression inhibitors, primary screen, DLD-1 cells, luminescence. DLD-1 KLF5 promoter-luciferase reporter. inhibition, % at 5 µM. actives 0.23% (n = 290,000). AID 1700, 2009;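 active means inhibition above a per-plate limit of that plate's mean compound inhibition plus 3 SD, cut at about 60% in these data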;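 further: 0% = DMSO wells and 100% = LY294002 at 200 µM; higher means less KLF5 promoter-driven luciferase light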
Ba/F3 V617F tox: reduced viability of JAK2V617F-dependent Ba/F3 cells, primary screen, JAK2V617F inhibitor project, cell-based, Ba/F3 EpoR-JAK2V617F, luminescence; actives 1.1% (n = 220,000); inhibition, % at 5.6 µM; ATP luminescence; AID 1446, 2008;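 active means inhibition above the campaign mean plus 3 SD over all tested compounds, cut at about 24% in these data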;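 further: cytokine-independent growth of Ba/F3 cells driven by EpoR plus mutant JAK2; 0% = DMSO-treated cells and 100% = JAK inhibitor I control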
BaF3 tox: parental Ba/F3 cell viability inhibition, counter-screen for JAK2V617F inhibitor project, murine pro-B, CellTiter-Glo luminescence; inhibition, % at 5.6 µM; CellTiter-Glo ATP luminescence; AID 1486, 2009; actives 1.1% (n = 220,000);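 active means inhibition above a per-campaign cutoff, the mean inhibition of all tested compounds plus 3 SD, cut at about 27% in these data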;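 further: 0% = DMSO wells and 100% = JAK Inhibitor I control wells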
IEC-6 cytotox cf: cytotoxic compounds in IEC-6 epithelial cells, confirmation, cytotoxicity control, cell-based, luminescence; IEC-6 rat intestinal epithelial viability; inhibition, % at 5 µM; actives 63% (n = 1,900); shares compounds with IEC-6 tox;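 further: 0% = vehicle and 100% = reference cytotoxic drug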
* hit, by the source's call; i = inactive; u = inconclusive; x = not tested or not shown. Hits are enriched below; roughly 2.2% of the tested compounds scored in any of these assays. Unless noted, no stated cut-off is given here; in the data, active means inhibition above about 22%; inactive means the rest.

SMILES	aSyn UTR inh	APP 5UTR inh	IEC-6 tox	KLF5 inhibitor	Ba/F3 V617F tox	BaF3 tox	IEC-6 cytotox cf
O=C(O)CSc1cccc[n+]1[O-]	13.7	2.2	-4.6	-23.1	-2.9	0.7	x
Cc1c(C)c2c(OCC(=O)N[C@@H](CC(C)C)C(=O)O)cc3c(c2oc1=O)CCC(C)(C)O3	-14.2	x	4.8	-10.2	x	x	x
O=C(N/N=C/c1cccs1)c1ccc2ccccc2c1	-239.8	x	28.8*	-55.1	x	x	12.1
COc1cccc2c1Oc1cc([N+](=O)[O-])cc(N(C)C(C)=O)c1C=C2	35.0	x	6.6	-34.6	x	x	x
C/C(=N\NC(=O)c1ccc2c(c1)OCCO2)c1ccccc1	72.9*	x	31.0*	-37.2	0.4	0.4	8.6
CC(=O)c1sc2nc(-c3ccccc3)cc(C)c2c1N	22.6	x	3.1	-2.6	x	x	x
N#CC(C#N)=C(N)CSc1cccc[n+]1[O-]	-27.5	-16.8	23.8*	-19.5	-1.9	5.6	-3.2
CCOc1ccc(/C=C(/NC(=O)c2ccc(Cl)cc2)C(=O)O)cc1OCC	-86.2	x	3.8	9.7	-4.2	-0.8	x
Cc1ccc(/C=N/NC(=O)c2cc(-c3ccccc3)nc3ccccc23)o1	-57.1	x	10.3	8.9	x	x	x
CCOC(=O)N1CCc2c(sc3c2c(=O)n(-c2ccc(CC)cc2)c(=O)n3CC(=O)NCC2CCCO2)C1 (stereo not given)	29.6	x	25.9*	-1.9	x	x	7.5
OC1(c2cccs2)CN(c2ccc(Cl)cc2)C2=[N+]1CCCS2 (stereo not given)	-8.7	-9.0	-0.8	-42.6	-1.7	-1.2	x
O=C(Nc1ccc([N+](=O)[O-])cc1)Nc1ccon1	74.0*	x	81.6*	57.6	x	x	57.0*
Cc1cc2cc3c(cc2nc1SCC(=O)N1CCCC1)OCCO3	2.0	x	30.2*	-4.1	x	x	37.7*
CN(C)CCNC(=O)c1c(CSc2ccccc2)noc1C(=O)NCc1ccccc1	12.1	x	x	x	x	x	x
CSc1nc(Cc2ccccc2)nc2ccccc12	18.4	12.9	5.0	-6.9	7.7	10.4	x
CCc1c(C)nc2ncnn2c1NCCc1ccc(OC)cc1	30.9	19.5	24.4*	17.2	63.0*	57.4*	23.7*
Cc1cccc(OCC(=O)NCC(=O)N/N=C/c2cc(Br)cc(Br)c2O)c1	28.9	x	29.6*	34.9	x	x	17.7
Cc1cccc(-c2nc(CNC(=O)c3ccco3)cs2)c1	-42.3	x	-2.4	-49.2	x	x	x
COc1cc(NC(=O)c2ccc([N+](=O)[O-])o2)ccc1NC(=O)c1ccco1	10.6	x	100.1*	-14.8	x	x	20.1
CCS(=O)(=O)N1CCN=C1SCc1ccc(F)cc1	2.6	x	-9.6	-23.6	x	x	x
O=C(Nc1ccc(Oc2ccccc2)nc1)C1CCCCN1Cc1ccco1 (stereo not given)	-49.4	x	59.8*	50.2	x	x	38.6*
COc1cc2c(cc1OC)C(c1cccs1)N(C(=O)c1cccnc1)CC2 (stereo not given)	-12.0	45.0*	46.4*	40.1	45.9*	46.2*	34.2*
CCCc1c(C)nn(C(=O)/C(C#N)=N/Nc2ccccc2[N+](=O)[O-])c1C	-33.8	-64.5	-1.3	-24.1	-1.7	3.9	x
O=C(O)c1ccc2nc(-c3ccco3)c(-c3ccco3)nc2c1	1.8	1.3	-25.3	16.3	-3.1	-3.3	x
O=C(O)/C=C/C(=O)c1c(-c2ccccc2)[nH]c2ccccc12	2.5	x	-0.3	-38.8	x	x	x
SMILES	aSyn UTR inh	APP 5UTR inh	IEC-6 tox	KLF5 inhibitor	Ba/F3 V617F tox	BaF3 tox	IEC-6 cytotox cf
COc1cc2c(cc1OC)-c1c(OC)c(OC)cc3ccnc(c13)C2=O	110.2*	14.8	28.6*	20.7	46.9*	39.3*	24.5*
COc1ccc(C(=O)N[C@H](C(=O)Nc2nc3ccccc3[nH]2)C(C)C)cc1	106.1*	76.7*	62.8*	-24.5	42.4*	60.5*	58.7*
Cc1ccc2[nH]c(C(=O)N/N=C/c3ccc([N+](=O)[O-])cc3)c(C)c2c1	-62.9	x	33.9*	32.1	x	x	25.5*
CN1CCc2c(sc(NC(=O)Cc3ccccc3)c2C(N)=O)C1	2.6	x	3.8	-15.6	x	x	x
C=CCOc1ccc(C2=NOC(C(=O)Nc3ccc4c(c3)OCCO4)C2)cc1 (stereo not given)	-9.5	x	3.1	-31.5	x	x	x
COc1ccc(OC)c(-c2cc(-c3cccnc3)nc(N)c2C#N)c1	0.0	x	34.7*	30.1	84.5*	44.9*	52.3*
O=C(Nc1ccccc1N1CCN(C(=O)c2ccc(Cl)cc2)CC1)c1ccc([N+](=O)[O-])o1	-29.9	x	33.4*	-31.0	x	x	11.9
CCOC(=O)c1[nH]c(C)c(/C(O)=C2\C(=O)C(=O)N(CCN(C)C)C2c2ccc(C)o2)c1C (stereo not given)	10.1	5.5	25.3*	19.5	5.7	6.2	10.6
Cc1ccc(O)c(NC(=S)NC(=O)C(C)C)c1	-21.7	x	5.7	23.9	0.5	-0.3	x
COc1cccc(C(=O)N2C(C(=O)O)CSC2c2ccccc2Cl)c1 (stereo not given)	17.1	14.5	-6.1	-5.3	-3.4	3.0	x
CC(=O)/C(C#N)=C1\NC(=O)C(Cc2cc(Cl)ccc2Cl)S1 (stereo not given)	-1.8	x	73.7*	23.9	-1.9	4.7	46.7*
CC(/C=N/NC(=O)c1cccc(F)c1)=C\c1ccccc1	-254.5	x	28.3*	-47.8	x	x	5.7
O=C(CSc1nnc(COc2ccc(Cl)cc2)o1)N1CCCC1	12.4	x	-3.9	-7.9	x	x	x
COc1ccc(N(CC(=O)NC2CCCC2)S(=O)(=O)c2ccc(NC(C)=O)cc2)cc1	5.8	x	-7.5	-26.1	x	x	x
O=C(CN1CCOCC1)Nc1ncc(Cc2ccccc2Cl)s1	14.8	3.5	-1.9	9.9	-6.0	1.4	x
CC1CC(C)CN(C(=O)CNC(=O)c2ccc3ccccc3c2)C1 (stereo not given)	-2.8	x	7.9	-43.6	x	x	x
CN=C1SC(C(=O)Nc2ccccc2Cl)CC(=O)N1c1ccc(OC(F)(F)Cl)cc1 (stereo not given)	19.4	-37.5	-0.8	1.3	0.1	5.4	x
CC(C)C(=O)N1CCN(c2ccc(NC(=O)c3ccc(Br)o3)cc2)CC1	-13.8	-16.8	0.3	-32.9	-1.7	1.6	x
CC(NC(=O)/C(C#N)=C/c1ccc([N+](=O)[O-])o1)c1ccccc1 (stereo not given)	-54.3	x	47.6*	3.4	x	x	15.6
CCOc1ccc2c(c1)OC(c1ccc(OC)cc1)(C(F)(F)F)NC2=O (stereo not given)	96.1*	90.7*	81.0*	45.2	78.3*	76.8*	54.9*
Cc1ccc(S(=O)(=O)N(C)C)cc1NC(=S)Nc1cccc2ccccc12	19.3	x	61.7*	-8.9	x	x	3.8
Cc1ccc(-c2nc3ncccc3o2)cc1NC(=O)c1ccc([N+](=O)[O-])o1	i	x	98.0*	-6.9	x	x	20.3
O=C(NNc1ccccc1)C(=O)NNS(=O)(=O)c1ccc(CCCl)cc1	7.5	x	43.9*	22.8	-0.7	0.6	10.6
